Screening results (PubChem)
FXIa inh mix: factor XIa (human) inhibition, mixture screen. purified FXIa, fluorogenic substrate, pooled mixtures. inhibition, % at 5 µM. actives 0.19% (n = 62,000);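 also: each value is inhibition by a whole ten-compound pool holding the compound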
C1s inh: blocks human complement C1s protease activity; P09871; purified C1s, fluorogenic AMC substrate, pooled mixtures; mean inhibition % of two 10-compound mixtures (hits give high values), % at 5 µM (by protocol); actives 0.16% (n = 62,000); AID 538;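 active = inhibition above 20% in each of the two 10-compound mixture wells holding the compound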
FXIIa mix inh: factor XIIa (human) inhibition, mixture screen; P00748; purified FXIIa, fluorogenic substrate, pooled mixtures; inhibition, % at 5 µM; AID 684; actives 0.2% (n = 62,000)
Target sequence (P00748 20-372 limits assumed): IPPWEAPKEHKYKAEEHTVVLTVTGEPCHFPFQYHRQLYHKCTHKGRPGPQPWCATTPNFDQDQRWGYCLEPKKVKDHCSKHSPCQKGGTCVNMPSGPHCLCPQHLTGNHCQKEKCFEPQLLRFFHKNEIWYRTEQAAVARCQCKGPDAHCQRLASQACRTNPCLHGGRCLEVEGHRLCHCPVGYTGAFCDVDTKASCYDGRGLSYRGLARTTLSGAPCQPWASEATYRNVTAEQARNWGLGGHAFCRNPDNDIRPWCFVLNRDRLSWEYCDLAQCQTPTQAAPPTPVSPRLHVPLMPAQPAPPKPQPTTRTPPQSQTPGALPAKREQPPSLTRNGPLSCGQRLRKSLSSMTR
Target sequence (P00748 373-615 limits assumed): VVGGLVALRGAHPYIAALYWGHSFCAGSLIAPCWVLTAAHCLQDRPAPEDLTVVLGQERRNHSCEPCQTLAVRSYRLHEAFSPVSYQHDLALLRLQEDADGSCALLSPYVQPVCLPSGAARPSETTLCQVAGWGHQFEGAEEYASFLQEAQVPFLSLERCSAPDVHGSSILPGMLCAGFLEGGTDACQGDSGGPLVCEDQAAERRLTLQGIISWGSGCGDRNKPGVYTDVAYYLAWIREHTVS
CatG inh: cathepsin G (human) inhibition; P08311; purified enzyme, AMC-tetrapeptide fluorescence, pooled mixtures; inhibition, % at 5 µM (by protocol); actives 0.2% (n = 62,000);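 active = inhibition above 20% in each of the two mixture wells holding the compound; inactive = inhibition of 20% or less in either well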
PLAP activator: human PLAP activation; P05187; purified PLAP enzyme, luminescent substrate read-out; hits give high values; activation fold at 20 µM; actives 1.2% (n = 96,000); in the data active = activation fold above about 2
HePTP inh: inhibitors of human HePTP phosphatase; actives 0.64% (n = 110,000); P35236; AID 521; recombinant HePTP phosphatase activity, OD absorbance; inhibition, % at 20 µM; in the data active = inhibition above about 50%
Each line names hits and unclear results; the compound was inactive in the other large screens. Sampled rows, rich in hits. Any-hit rate of the full collection: about 1.4%. Rule as the data show it, unless noted: active = inhibition above about 20% (passing the limit was not always enough); inactive = the rest.

CCCNC(=O)c1ccc2c(c1)C1C3CCC(C3)C1C(c1ccccc1)N2 (centres undefined)	PLAP activator 2.6 (no result: FXIa inh mix, C1s inh, FXIIa mix inh, CatG inh, HePTP inh)
COc1ccc(OC)c(N(CC(=O)N2CCC(C)CC2)S(=O)(=O)c2ccccc2)c1	none (no result: FXIa inh mix, C1s inh, FXIIa mix inh, CatG inh, HePTP inh)
O=C(N/N=C/c1c(Br)cc(Br)c(O)c1Br)c1ccccc1[N+](=O)[O-]	none (no result: FXIa inh mix, C1s inh, FXIIa mix inh, CatG inh, PLAP activator)
CN=C(c1ccco1)n1c(=S)nc(-c2ccco2)n(C)c1=S	PLAP activator 2.7 (no result: FXIa inh mix, C1s inh, FXIIa mix inh, CatG inh)
COCCn1c(=S)[nH]c2ncccc2c1=O	FXIa inh mix 37.6
Cc1ccc(S(=O)(=O)N(CC(=O)N2CCC(C)CC2)c2cccc(C)c2)cc1	PLAP activator 2.2 (no result: FXIa inh mix, C1s inh, FXIIa mix inh, CatG inh, HePTP inh)
COC(=O)c1sc2nc(CSc3nc4ccc(C)cc4[nH]3)[nH]c(=O)c2c1C	PLAP activator 2 (no result: FXIa inh mix, C1s inh, FXIIa mix inh, CatG inh, HePTP inh)
Cc1c(C(=O)N(C)C)sc2nc(-c3ccccn3)[nH]c(=O)c12	PLAP activator 2.9 (no result: FXIa inh mix, C1s inh, FXIIa mix inh, CatG inh, HePTP inh)
CC(C)C[C@H](N)c1nnc(S(=O)(=O)Cc2cccc(F)c2)o1	none
CC(C)=CCSc1nnc([C@@H](NC(=O)OC(C)(C)C)C(C)C)o1	none
Cc1c(-c2ccc(F)cc2)[n+](=O)c2c(n1[O-])CCC2	HePTP inh 104.2 (no result: FXIa inh mix, C1s inh, FXIIa mix inh, CatG inh, PLAP activator)
CSc1ccc(/C=N/NC(=O)c2cc(C)[nH]n2)cc1	none (no result: FXIa inh mix, C1s inh, FXIIa mix inh, CatG inh, PLAP activator)
CCCCCNC(=O)c1ccc(C(=O)NCCCCC)cc1	none (no result: FXIa inh mix, C1s inh, FXIIa mix inh, CatG inh, PLAP activator)
COc1ccc(OCC(=O)Nc2ccc(-c3nc4ncccc4o3)cc2)cc1	none (no result: FXIa inh mix, C1s inh, FXIIa mix inh, CatG inh, PLAP activator)
COc1cc(C=Nc2ccc(Nc3ccccc3)cc2)cc([N+](=O)[O-])c1O	none (no result: FXIa inh mix, C1s inh, FXIIa mix inh, CatG inh, PLAP activator)
CC(=O)NC1=NC(=O)/C(=C/c2cc(C)n(-c3ccc(C(=O)O)cc3)c2C)S1	HePTP inh 60.8 (no result: FXIa inh mix, C1s inh, FXIIa mix inh, CatG inh, PLAP activator)
CCCc1cc(Nc2cccc(OC)c2)n2ncnc2n1	PLAP activator 2.3
CCCNC(=O)c1ccccc1C(=O)NCCC	none
O=C1NN(c2ccc(Cl)c(Cl)c2)C(=O)/C1=C/c1ccc(Cl)cc1	none (no result: FXIa inh mix, C1s inh, FXIIa mix inh, CatG inh, PLAP activator)
C/C(=N\NC(=O)c1c[nH]c2ccccc12)c1ccc(C)o1	PLAP activator 2.6 (no result: FXIa inh mix, C1s inh, FXIIa mix inh, CatG inh, HePTP inh)
Cc1ccccc1CS(=O)(=O)c1nnc([C@H](CC(C)C)NC(=O)OC(C)(C)C)o1	CatG inh 20.5
CC1=NN(c2cccc(C(=O)O)c2)C(=O)/C1=C\c1ccc(-c2ccc([N+](=O)[O-])cc2)o1	none (no result: FXIa inh mix, C1s inh, FXIIa mix inh, CatG inh, PLAP activator)
O=C(N/C(=C/c1cccc(Br)c1)c1nc2ccccc2[nH]1)c1ccccc1	none (no result: FXIa inh mix, C1s inh, FXIIa mix inh, CatG inh, PLAP activator)
Cc1cc(Nc2cccc(Cl)c2)n2ncnc2n1	none (no result: PLAP activator)
O=C(Oc1ccc2c(c1)OCC2=O)c1ccccc1	C1s inh 43.1
CCSc1nc2sc3c(c2c2nncn12)CCN(C)C3	none (no result: FXIa inh mix, C1s inh, FXIIa mix inh, CatG inh, PLAP activator)
Cc1ccccc1C(=O)Nc1ccc(C(=O)Nc2nccs2)cc1	none (no result: FXIa inh mix, C1s inh, FXIIa mix inh, CatG inh, PLAP activator)
CCN(CC)CCNC(=O)C12CC3CC(CC(C3)C1)C2	none (no result: FXIa inh mix, C1s inh, FXIIa mix inh, CatG inh)
O=[N+]([O-])c1cc([N+](=O)[O-])c2oc(-c3ccccc3)c(Br)c2c1O	HePTP inh 104.2 (no result: FXIa inh mix, C1s inh, FXIIa mix inh, CatG inh, PLAP activator)
Cc1cc(NC(c2ccc(Cl)cc2)c2ccc3cccnc3c2O)no1 (centres undefined)	PLAP activator 2 (no result: FXIa inh mix, C1s inh, FXIIa mix inh, CatG inh, HePTP inh)
CC(C)(C)c1cc(C(=O)NCc2ccccc2)ccn1	C1s inh 21.8 (no result: PLAP activator)
CC1=NN(c2cccc(C(=O)O)c2)C(=O)/C1=C\c1ccc(-c2ccc(Cl)c(C(=O)O)c2)o1	HePTP inh 100.6 (no result: FXIa inh mix, C1s inh, FXIIa mix inh, CatG inh, PLAP activator)
Nc1ccccc1C(=O)N1CCN(c2ccc(F)cc2)CC1	none (no result: FXIa inh mix, C1s inh, FXIIa mix inh, CatG inh, PLAP activator)
CCc1ccc(OCCCCCN(CC)CC)cc1	none (no result: FXIa inh mix, C1s inh, FXIIa mix inh, CatG inh, PLAP activator)
O=C(CN1CCOCC1)Nc1ncc(Cc2ccccc2Cl)s1	PLAP activator 2 (no result: FXIa inh mix, C1s inh, FXIIa mix inh, CatG inh, HePTP inh)
C/C(=N/NC(=O)c1c[nH]c2ccccc12)c1cccc(NC(=O)c2ccco2)c1	none (no result: FXIa inh mix, C1s inh, FXIIa mix inh, CatG inh, PLAP activator)
COc1cccc(-c2nc3sc(C)c(C)c3c(=O)[nH]2)c1O	none (no result: FXIa inh mix, C1s inh, FXIIa mix inh, CatG inh, PLAP activator)
CC1=NN(c2cccc(C(=O)O)c2)C(=O)/C1=C\c1ccc(-c2cc([N+](=O)[O-])ccc2C)o1	HePTP inh 55.7 (no result: FXIa inh mix, C1s inh, FXIIa mix inh, CatG inh, PLAP activator)
CCc1cccc(Nc2cc(C)nc3ncnn23)c1	none (no result: PLAP activator)
CCN(CC)CCNC(=O)C12CC3CC(C)(CC(C)(C3)C1)C2	PLAP activator 2.1 (no result: FXIa inh mix, C1s inh, FXIIa mix inh, CatG inh, HePTP inh)
CCCCCCCCNC(=O)CCNC(=O)c1ccc(C(C)(C)C)cc1	PLAP activator 2 (no result: FXIa inh mix, C1s inh, FXIIa mix inh, CatG inh, HePTP inh)
CCCOc1ccccc1N/C(=N/c1nc(C)cc(C)n1)NC(=O)COc1ccc(OC)cc1	PLAP activator 2.4 (no result: FXIa inh mix, C1s inh, FXIIa mix inh, CatG inh, HePTP inh)
COc1ccc(-c2c(C)n([O-])c3c([n+]2=O)CCC3)cc1	HePTP inh 104.2 (no result: FXIa inh mix, C1s inh, FXIIa mix inh, CatG inh, PLAP activator)
CCOC(=O)N1CCN(C(=O)CN(c2cccc(C)c2)S(=O)(=O)c2ccc(C)cc2)CC1	C1s inh 57.7
COC(=O)c1ccc(-n2c(C)cc(/C=C3/SC(N)=NC3=O)c2C)cc1	none (no result: FXIa inh mix, C1s inh, FXIIa mix inh, CatG inh, PLAP activator)
CCCOc1ccc(/C=N/N2CCN(Cc3cccc4ccccc34)CC2)cc1	none (no result: FXIa inh mix, C1s inh, FXIIa mix inh, CatG inh, PLAP activator)
CCOC(=O)N1CCN(C(=O)CN(c2cccc(C)c2)S(=O)(=O)c2ccccc2)CC1	none
Cc1cc(Cl)cc(C)c1OCCCCCCn1ccnc1	none (no result: FXIa inh mix, C1s inh, FXIIa mix inh, CatG inh, PLAP activator)
CC(C)(C)c1ccc(C(=O)Oc2ccc3c(c2)OCC3=O)cc1	none (no result: FXIa inh mix, C1s inh, FXIIa mix inh, CatG inh, HePTP inh)
COC(=O)c1c(NC(C)=O)sc(/C(C)=C/C#N)c1C	none (no result: FXIa inh mix, C1s inh, FXIIa mix inh, CatG inh, PLAP activator)
O=C(CCN1C(=O)/C(=C/c2ccccc2)SC1=S)Nc1ncc(Cc2ccccc2Cl)s1	none (no result: FXIa inh mix, C1s inh, FXIIa mix inh, CatG inh, PLAP activator)
Nn1c(-c2ccco2)n[nH]c1=S	none
O=S(=O)(Nc1ccccc1F)c1ccc2nsnc2c1	FXIIa mix inh 20.9
CCCc1cc(Nc2cccc(OCC)c2)n2ncnc2n1	PLAP activator 2
COC(=O)c1c(-c2ccc(C)c(C)c2)csc1N	HePTP inh 103.7 (no result: FXIa inh mix, C1s inh, FXIIa mix inh, CatG inh, PLAP activator)
CC(C)(C)c1ccc(OCC(=O)Nc2ccc(-c3nc4cccnc4o3)cc2)cc1	PLAP activator 2 (no result: FXIa inh mix, C1s inh, FXIIa mix inh, CatG inh, HePTP inh)
